# Laboratory results: ChEMBL document CHEMBL4513216, “Probing the Open Global Health Chemical Diversity Library for Multistage-Active Starting Points for Next-Generation Antimalarials” (ACS Infect Dis, 2020)
# Out of some 69,000 compounds screened, about 8,600 (12%) showed an effect of 50% or more. This excerpt belongs to a sample that is enriched for strong results.
# Tested on: Plasmodium berghei
# Experiment: Screen against P. berghei liver stage (PbLuc), transformed with Luciferase, at 10uM
# Type: functional, HepG2
# Conditions: tested at 10 uM
row,SMILES,INHIBITION
1,COCC(=O)N1CC(c2ccnc(Nc3cc(C(F)(F)F)ccn3)n2)C1,-12.3%
2,CCN(CC)CCNC(=O)CCc1c(C)nn(-c2ccc(Cl)cc2)c1C,63.9%
3,Cc1noc(CN(C)CC(c2cccs2)N2CCOCC2)n1 (stereo not given),35.9%
4,CCc1nc(C)ncc1C(=O)N1CCOC(c2nc(C)n[nH]2)C1 (stereo not given),23.5%
5,CCN(CC)C(=O)[C@@H]1C[C@@H](n2cc(-c3ccccn3)nn2)CN1,85.4%
6,Cc1cccc2sc(NC(=O)CN3CCC(C)CC3)nc12,14.1%
7,O=C(C1CCC2(CCN(CC3CC3)CC2)O1)N1CCCC1 (stereo not given),1.34%
8,CCOCCNC(=O)c1cnc(Sc2nccn2C)c(Cl)c1,50.8%
9,OCc1nnn2c1CN(Cc1cccnc1)CCC2,29%
10,COc1ccnc(CNc2nc(C)nc(C)c2C)c1,-27.6%
11,Cc1nc(CN(C)C2CCN(Cc3ccc4ccccc4n3)C2)no1 (stereo not given),70.1%
12,CCC(C)Oc1ccc(CNCCc2c[nH]cn2)cc1Cl (stereo not given),66.8%
13,O=C1NCC[C@]12CN(CC1CCOCC1)C[C@H]2c1ccccc1,29.5%
14,c1cc(-c2cncnc2)cc(-c2ccn(CC3CCNC3)n2)c1 (stereo not given),46.4%
15,Cc1cccc(OC2(C(=O)O)CCN(C(=O)CCc3ccco3)CC2)c1,16.6%
16,COc1ccc(CN(Cc2cc(C)no2)C2CC2)cc1,92.2%
17,CC1CCN(CC2CCCN(C(=O)Nc3ccccn3)C2)CC1 (stereo not given),55%
18,COc1ccc(CN2C[C@H]3CCC[C@@H](CN(C)C)[C@H]3C2)cn1,34.6%
19,CN1CCc2cc(C(=O)N(C)C)c(NCC3CC3)nc2CC1,2.59%
20,COc1cccc(CCC2CCCCN2)c1 (stereo not given),36%
21,Cc1occc1C(=O)N1CCO[C@H]2[C@H](Oc3cccnc3)CC[C@@H]21,18.6%
22,Cc1nn(-c2ccc(C(=O)O)cc2)c2c1C(C(C)C)SCC(=O)N2 (stereo not given),-2.39%
23,CCCc1cc(=O)n(CC(N)=O)c(-n2nc(C)cc2C)n1,81.3%

row,SMILES,INHIBITION
1,Cc1nc2cc(C(=O)N3CCCC(n4ccnc4)C3)ccc2n1C (stereo not given),33.3%
2,CSCC(=O)N1CCCN(c2ccccc2C)CC1,84.5%
3,Cc1noc([C@H]2CC[C@@H]3[C@@H](CCN3S(=O)(=O)C3CC3)O2)n1,-6.23%
4,CC(C)c1noc(C2CC(=O)N(CCN(C)C)C2)n1 (stereo not given),16.5%
5,CC(=O)N1[C@H](CN(C)C)C[C@@H]2CN(C(=O)c3cccn3C)CC[C@@H]21,-9.74%
6,CN1CCOC(CNCC(=O)NCCCc2ccccc2)C1 (stereo not given),-17.8%
7,Cc1cc(CN2CCC(O)(Cn3ccc4ncccc43)CC2)c(C)s1,23.2%
8,Cc1nnc(SCC(=O)c2cc3c(cc2Cl)NC(=O)C3)s1,48.7%
9,COCCn1ccc2c(cnc3nc(SC)nn32)c1=O,38.4%
10,CC(C)NC(=O)c1cc(Br)c2c(c1)OCCO2,-48.4%
11,CCC(CNC(=O)c1ccco1)N1CCc2ccccc2C1 (stereo not given),51.4%
12,Cc1cnc(N2CCN3C[C@H](OCc4cccc(C)n4)C[C@H]3C2)nc1,42.3%
13,c1cnc(CC2COCCN(C3CCCCC3)C2)cn1 (stereo not given),14%
14,O=C(Cc1ccccc1F)N1CCN(C(=O)c2cccc(F)c2)CC1,27.6%
15,CCCSCC(=O)N1C[C@@H]2CC[C@H]1CN(c1ncccn1)C2,-4.37%
16,C=c1occc1=C1NC(c2cccc(CN3CCOCC3)c2)=NO1,-2.69%
17,Cc1ncnc2c1CCN(C(=O)Cc1cccc(F)c1)CC2,36.4%
18,N#CC1(C(=O)N2Cc3cc(-c4cc[nH]n4)ccc3C2c2cnco2)CC1 (stereo not given),-18.3%
19,C=C1C(C)(C)[C@@H]2CC[C@]1(C(=O)N1CCC(n3cc(CCO)nn3)CC1)C2,-10.9%
20,CN(C)C(=O)N1CCC2(CCCN(c3ncccn3)C2)C1 (stereo not given),11.5%
21,CCN(CC)S(=O)(=O)N1CCCC(c2nccn2Cc2cccnc2)C1 (stereo not given),15.2%
22,CCS(=O)(=O)N1CC(=O)N(CCOc2ccccc2)CC(O)C1 (stereo not given),-10.3%
23,Cc1cc(C)c2cc(CNCc3ccccc3)c3nn(C)c(=O)n3c2c1,73.4%

row,SMILES,INHIBITION
1,COc1c(C)cnc(CSc2nnc(N)s2)c1C,28.6%
2,CN(Cc1cccnc1)Cc1cncc2c1CCN(Cc1ccoc1)C2,28.5%
3,COc1ncccc1CNC(=O)Nc1ccc(N(C)C)nc1,15.6%
4,CCN(CC1CN(Cc2ccn(C(C)C)n2)CCO1)c1cccnn1 (stereo not given),54.3%
5,Cc1occc1C(=O)N1C[C@@H]2CCCO[C@@H]2[C@H](N(C)Cc2ccco2)C1,43.9%
6,NCC1CCCCN1Cc1cc(O)c2cccc(F)c2n1 (stereo not given),44.7%
7,CN(Cc1cccs1)C(=O)CS(=O)(=O)Cc1ccc(Cl)c(Cl)c1,62.2%
8,Cn1cc(CN2C[C@@H]3COC[C@]3(CNC(=O)c3ccccc3)C2)cn1,30.3%
9,CCO[C@@H]1CCN(c2ccc(C)nn2)[C@@H]1Cc1cnn(C)c1,24.8%
10,Cc1cnc(-c2nc(C3CCN(Cc4ccccc4Cl)CC3)no2)cn1,32.35%
11,Cc1cccc(CN2CCc3onc(CN(C)C)c3C2)n1,-14.2%
12,CCc1ncc(C(=O)N2CCN(c3cnn(C)c(=O)c3)CC2)cn1,45.8%
13,CC(C)C1CN(c2cccc(C#N)n2)CCCN1Cc1ccc(F)cc1 (stereo not given),68.5%
14,Cc1nc2ccccc2c(=O)n1CCC(=O)N1CCCCCC1,1.05%
15,CN(Cc1cccc(Cl)c1)S(=O)(=O)N1CCOCC1,-14.2%
16,COc1cc(N2C[C@@H]3COC[C@]3(COc3ccc(C#N)cn3)C2)ncn1,71.1%
17,Cn1cc(S(=O)(=O)N2CCCC2Cn2ccnc2)cc1C(N)=O (stereo not given),39.9%
18,O=c1cc(C2CCNCC2)nc(Cc2cccc(Cl)c2)[nH]1,52.2%
19,Cc1ccoc1C(=O)N1CCC(n2cc(CO)nn2)CC1,-37.8%
20,Cn1ncc2c(N3CCS(=O)(=O)CC3)nc(-c3cccnc3)nc21,35%
21,CNC(=O)CN1CCOCC2(C1)CN(C(=O)C(C)C)CCO2 (stereo not given),-15.7%
22,Cc1nc2c(c(C)c1CC(=O)NCc1ccco1)c(=O)[nH]n2C,13.6%
23,CNC(=O)C1CCN(c2nc3nc[nH]c(=O)c3s2)CC1,24.7%

row,SMILES,INHIBITION
1,O=C(c1cccc(O)c1)N1CCC2(CCN2c2ncccn2)C1 (stereo not given),27.7%
2,O=C(O)CC1COCCN1Cc1ccccc1-c1ccccc1 (stereo not given),-4.56%
3,O=C(c1ccc2c(c1)CCC2)N1CC[C@H](O)[C@]2(CCCO2)C1,32.3%
4,Cn1cnc2c1CCN(CC(=O)NC1CCCCNC1=O)C2 (stereo not given),-7.72%
5,COc1cccc(N2CCN(CC(O)c3ccc(C)cc3)CC2)c1 (stereo not given),17.4%
6,Cc1ccc(CN2Cc3c(C(=O)N4CCN(C)CC4)nn(C)c3C2)s1,3.25%
7,CC(=O)N1CCc2ccc(S(=O)(=O)N3CCCCC3C)cc21 (stereo not given),-0.178%
8,Cc1oncc1C(=O)N1CCC2(CC1)CC(N1CCOCC1)C2,-15.9%
9,CC(=O)c1ccc(S(=O)(=O)NCC2CCN(c3cnccn3)CC2)cc1,35%
10,O=C(NCc1ccco1)[C@@H]1CC[C@@H]2[C@@H](CCN2Cc2ccc(F)cc2)O1,5.87%
11,CCC(C(=O)Nc1ccc2c(C)n[nH]c2c1)N1CCCC1=O (stereo not given),53.6%
12,COc1cccc(CN(C)C(C)C(=O)Nc2nc(C)c(C)s2)c1 (stereo not given),39.3%
13,COc1ncccc1CN1Cc2nccn2CC(CN2CCCC2)C1 (stereo not given),72%
14,Cc1cnn(C2CCCN(C(=O)c3ccc(-n4cnnn4)cc3)C2)c1 (stereo not given),47.4%
15,CCSCCC(C)N(C)C(=O)c1ccc(C)o1 (stereo not given),85.2%
16,CN(CC(=O)NS(=O)(=O)c1ccsc1)Cc1ccccc1,9.76%
17,CC[C@@H](Cn1ncc2ccccc2c1=O)NC(=O)c1ccco1,34.1%
18,COc1ncccc1CN1CCC2(CCCN2S(C)(=O)=O)CC1,45.2%
19,Cc1ccoc1C(=O)N1CCOCC2(CCN(c3ncccn3)C2)C1 (stereo not given),-19.9%
20,COCC(NC(=O)c1ccco1)c1cccc(C(F)(F)F)c1 (stereo not given),-31.6%
21,Cc1cccc2c1ccn2CC(=O)NC[C@@H]1CCCN2CCCC[C@H]12,51.9%
22,Cc1cnc(N2CC3(CCN(Cc4cccnc4)C3)C2)nc1,27.2%
23,CC(C)(C)c1cnc(CN2CCCS(=O)(=O)CC2)o1,-7.94%

row,SMILES,INHIBITION
1,O=C(NCCNC1CCCCC1)c1cccs1,-2.11%
2,CCN(CC(=O)N(C)C)C(=O)c1ccc(-c2nc(C)cs2)cc1,30.9%
3,COc1cc(CNC(C)c2cccc(Cl)c2)cc(OC)c1OC (stereo not given),63.7%
4,Cc1cccc(CNc2n[nH]c(C)n2)c1,33.1%
5,CO[C@@H]1CCN(Cc2c(C)noc2C)[C@@H]2CN(Cc3ccco3)C[C@@H]21,35.5%
6,CS(=O)(=O)N[C@@H]1CN(Cc2ccc3ccccc3c2)C[C@H]1O,-6.88%
7,O=C(CN(CC(O)c1ccc(F)cc1)C1CC1)NCc1cccs1 (stereo not given),65.4%
8,O=C(C1CN(Cc2ccsc2)Cc2ccnn2C1)N1CCCC1 (stereo not given),15.7%
9,COc1ccc(N2CCC(N(C)C(C)C(=O)N(C)C)CC2)cc1 (stereo not given),45.3%
10,O=C(Cc1c(F)cccc1Cl)N1CCC(Nc2cccnn2)CC1,-8.225%
11,CN(C1CCCN(c2ccccn2)C1)S(C)(=O)=O (stereo not given),-2.25%
12,Cc1cc(CN(C)C(=O)Nc2ccccc2C)no1,67.1%
13,O=C(c1ccnc(C2CCNCC2)c1)N1CCCOCC1,42.6%
14,CC(C)N(C)Cc1nnc2n1CCN(CC1CC1)CC2,20.1%
15,CC1(c2nccs2)CCN(C(=O)CC2CCOCC2)CC1,-1.25%
16,CC(C)CN1CCC2(C1)CN(c1ncccn1)C2,5.12%
17,CC(C)CN1CCCC1c1ccc(C(=O)Nc2cc[nH]n2)s1 (stereo not given),22.3%
18,Cc1ccn(-c2ccccc2NCc2scnc2C)n1,58.3%
19,N#CCCCOc1cccnc1NC(=O)CC1CCCCC1,20.9%
20,CCN(C)C[C@@H]1CN(Cc2cccc(Cl)c2)C[C@@H]1CO,43.3%
21,N#CCCn1nc(C(F)(F)F)c2c1CCCC2,42.6%
22,COc1cc(C)nc(N2CCN(C(=O)CSC)CC2)n1,-64.85%
23,COc1ccccc1N1CC(NC(=O)Cn2cc(C)nn2)CC1=O (stereo not given),-71.7%
